Laboratory results: ChEMBL document CHEMBL3988442, “University of Dundee, Small-Polar-MMV Screening Library” (2021)

molecular target: AMP-activated protein kinase, AMPK (Homo sapiens) (UniProt P54646+O43741+P54619+Q9UGJ0+Q9Y478+Q13131+Q9UGI9); assay: AMP-dependent Kinase enzyme assay. An in vitro enzyme assay that detects ADP turnover that is directly proportional to AMPK activity. This uses naive AMPK that is activated during the assay with MK-8722; type: functional; parameters: scale not given: direction of the effect not stated beside the values; conditions: 30 µM

SMILES	Percent Effect [%]
O=C(COc1ccc(F)cc1F)N1CCOCC(O)(CN2CCCC2)C1 (stereo not given)	8.54
CC1CN(CC(=O)NCCc2ccccc2)CCN1c1nccs1 (stereo not given)	25.7
O=C(Nc1cn[nH]c1)NC1CCN(c2ccccc2OC(F)F)C1 (stereo not given)	-1.4
Cc1cncc(C2CCN(Cc3ccncc3)CC2)n1	7.85
COc1ccc(CN(Cc2ccsc2)CC2CCCO2)cn1 (stereo not given)	5.75
CCC(Nc1ccc(CCN2CCOCC2)cc1)C(N)=O (stereo not given)	-3.46
CCN(Cc1nccn1C)C1CCN(c2ccccc2)C1=O (stereo not given)	-7.13
Cc1ccc(CNc2cc3c(cc2Cl)NC(=O)CO3)cc1C	-0.667
CCNC(=O)C1CCN(Cc2ccc(C(=O)Nc3nnc(C)s3)cc2)C1 (stereo not given)	-2.87
NC(=O)CN(Cc1ncc(-c2ccc(F)cc2)o1)C1CCCC1	-3.13
CCn1nc(C)c(C(C)Nc2cc(C3CCNCC3)nc(C)n2)c1C (stereo not given)	0.304
COc1ccc(CN(C)[C@@H]2COC[C@H]2c2ccc(F)cc2)c(OC)c1	10.5
COc1ccccc1CCNC(=O)N(C)C(C)CS(C)(=O)=O (stereo not given)	-5.38
Cc1nc(CNC(=O)c2cc(COc3ccccc3F)[nH]n2)n[nH]1	5.27
O=C(CC1COCCN1)N1CCC2(CCc3ccccc32)CC1 (stereo not given)	-0.69
CN([C@@H]1CC[C@@H](N2CCCC2)[C@@H]1O)S(=O)(=O)c1ccccc1	-6.19
CCc1c(C(=O)Nc2ccc(F)c(C(=O)NC)c2)cnn1CC(C)C	11.4
CC(C)(C)c1n[nH]cc1CNC1CCC(C(F)(F)F)CC1 (stereo not given)	3.78
Cc1noc(-c2ccc(N(C)Cc3nccs3)nc2)n1	5.7
CC(C)(C)CN(CCC#N)C(=O)Nc1cccc(N2CCNC2=O)c1	-2.8

SMILES	Percent Effect [%]
CCOC(=O)c1n[nH]cc1CN1CCOC(Cc2ccc(F)cc2)C1 (stereo not given)	1.89
CC(=O)Nc1ccc(CNC(=O)CNCc2snnc2C)cc1	-1.84
CC(C)(C)CN(CCO)C(=O)Nc1cccc(N2CCNC2=O)c1	2.19
N#Cc1ccc(CN(CCF)Cc2cccc(F)c2)cc1	-7.25
CCN(CCCNC(=O)Nc1ccccc1C(C)C)S(C)(=O)=O	11
Cc1cc(-n2cccn2)ccc1CN1CCOCC(CN(C)C)C1 (stereo not given)	-0.486
O=C(NCc1nnc2n1CCCC2)c1ccc(C2CCCO2)s1 (stereo not given)	-8.64
COCCn1ccnc1C1CCCN(C(=O)CSc2nnc(C)o2)C1 (stereo not given)	1.51
O=C(CN1CC(c2nc(-c3ccco3)no2)C1)NCCc1ccccc1	-5
Cc1cnn(C2CCCN(C(=O)c3cc(-c4ccco4)[nH]n3)C2)c1 (stereo not given)	-19.9
CN1CCCC(CNC(=O)CN(C)S(=O)(=O)c2cccnc2)C1 (stereo not given)	-10.7
Cc1nc(CCN(C)C(=O)CN2CCCCCC2)no1	1.14
O=c1cc(N2CCNCC2)cnn1Cc1noc(C2CCCC2)n1	-1.96
CCC(C(=O)NCCc1nc(C)cc(C(F)(F)F)n1)n1cccn1 (stereo not given)	-8.03
COc1cc(N2CCN(Cc3ccc(C)o3)C(CCO)C2)nc(N)n1 (stereo not given)	0.197
Cc1cc(C)c(-n2cccn2)c(CN2CCOCC(CN(C)C)C2)c1 (stereo not given)	-0.542
COc1cc(F)c(NCc2nc3ccccc3n2C)cc1OC	-46.6
COCc1c(Cl)cccc1NC(=O)CNC(=O)C(C)(C)C	-4.63
Cc1cn[nH]c1C1COCCN1Cc1c[nH]cn1 (stereo not given)	8.68
Cc1nccn1CCN1C(=O)CC2(CCCC2)CC1=O	8.33
